From PubChem BioAssay
SARS PLpro yeast = inhibitors of SARS-CoV papain-like protease in yeast | S. cerevisiae expressing SARS-CoV PLpro, growth rescue | Potency, µM (series often up to 32.9 µM), inactives show at the highest dose activity, positive = growth rescue, hits mostly activators | actives 0.19% (n = 330,000); calls by dose curve; further: 0% is about no effect; nearly all actives have a fitted effect of over 55% in size
AmpC inh detg = inhibitors of E. coli AmpC beta-lactamase with detergent. AID 485294. actives 0.041% (n = 370,000). Potency, µM (doses to about 114 µM), for inactives: top-dose activity change, negative = inhibition, actives largely listed as inhibitors. AmpC hydrolysis of nitrocefin, absorbance 480 nm, 0.01% Triton. P00811;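 further: 0% = no-compound wells and -100% = no-enzyme wells; nearly all actives have a fitted effect of over 25% in size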
Target sequence (P00811 whole entry, looked up): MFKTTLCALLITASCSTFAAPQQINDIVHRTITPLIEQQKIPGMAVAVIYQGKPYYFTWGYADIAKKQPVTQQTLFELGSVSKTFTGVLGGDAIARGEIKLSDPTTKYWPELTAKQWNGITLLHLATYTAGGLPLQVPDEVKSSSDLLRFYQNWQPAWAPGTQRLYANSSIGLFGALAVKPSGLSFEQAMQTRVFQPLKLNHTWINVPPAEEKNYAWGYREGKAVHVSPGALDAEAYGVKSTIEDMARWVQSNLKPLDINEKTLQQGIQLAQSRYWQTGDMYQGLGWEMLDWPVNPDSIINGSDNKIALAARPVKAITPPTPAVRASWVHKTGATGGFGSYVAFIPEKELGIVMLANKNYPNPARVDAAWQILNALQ
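AmpC (5.3 nM in the dispensed reagent) in 20 mM phosphate pH 7.0 with 0.01% (detergent screen) or 0.0001% Triton X-100 was preincubated with compounds for 15 min at room temperature. Nitrocefin was then added from an 800 uM solution, and hydrolysis was followed at 480 nm.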
AmpC no deterg = AmpC beta-lactamase inhibition without detergent | P00811 | AmpC nitrocefin hydrolysis, absorbance 480 nm, 0.0001% Triton | Potency, µM (series often up to 57.1 µM), inactives show at the top dose activity change, negative = inhibition, most hits filed as inhibitors | actives 0.52% (n = 330,000) | AID 485341;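 further: plate controls were no compound for no effect and no enzyme for full effect; nearly all actives have a fitted effect of over 20% in size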
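AmpC (5.3 nM in the dispensed reagent) in 20 mM phosphate pH 7.0 with 0.01% (detergent screen) or 0.0001% Triton X-100 was preincubated with compounds for 15 min at room temperature. Nitrocefin was then added from an 800 uM solution, and hydrolysis was followed at 480 nm.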
RE007 growth inh = less growth of the S. pombe RE007 Vpr strain; S. pombe RE007 Vpr strain, BacTiter-Glo ATP luminescence, 24 h; Potency, µM (top dose mostly 92.2 µM), for inactives: at the highest dose activity change, negative = less growth, actives largely listed as inhibitors; actives 0.21% (n = 360,000); AID 651644; active means well fitted falling curve with a large enough effect; inconclusive means small, poorly fitted or top-dose-only effect; inactive means no such curve, though single readings can be large or run the other way; further: on the % scale 0 is the no-effect control and ±100 the full control effect; nearly all actives have a fitted effect of over 50% in size
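Fission yeast strain RE007, carrying one chromosomally integrated HIV-1 vpr copy, was seeded at OD 0.01 in PMG+AL medium with 23 nL pinned compound. After 24 h at 30 °C and 99% humidity, viability was read by BacTiter-Glo luminescence.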
Tb PYK inh = T. brucei pyruvate kinase inhibition; actives 0.12% (n = 410,000); Potency, µM (highest dose often 76.8 µM), for the others: at the highest dose activity, negative = inhibition, usual class: inhibitors; Q57TT1; TbPYK enzyme, Kinase-Glo Plus ATP luminescence, 45 min; further: on the % scale 0 is the no-effect control and ±100 the full control effect; nearly all actives have a fitted effect of over 50% in size
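T. brucei PYK with substrate was exposed to pin-transferred compounds across a concentration series, then started with 130 uM ADP (final). After 45 min at room temperature, Kinase-Glo Plus luminescence was read, normalized and curve-fitted.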
Sm TGR inh = blocks Schistosoma mansoni thioredoxin glutathione reductase; Potency, µM (doses to about 114 µM), for the others: top-dose activity change, negative = inhibition, most hits filed as inhibitors; actives 3% (n = 360,000); purified TGR, DTNB reduction, TNB absorbance 405 nm; Q962Y6; AID 485364; further: on the % scale 0 is the no-effect control and ±100 the full control effect; nearly all actives have a fitted effect of over 60% in size
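TGR 20 nM + NADPH 100 uM (dispensed conc.), cpd preinc 15 min RT; start with NADPH (500 uM addition) then DTNB (15 mM addition). Kinetic TNB absorbance, 405 nm filter. Four-parameter Hill fit across titration.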
* = called active by the depositor; ? = inconclusive; nt = no result given; [ ] = another dose, or the depositor's remark. Compounds with a hit are over-represented: about 3.3% of the library has one in this group of screens. Unless noted, the call rests on the fitted dose curve; in most records, active means well fitted curve in the direction sought with a large enough effect; inconclusive means small, poorly fitted or top-dose-only effect, or another doubt; inactive means no such curve, though single readings can be large; an effect the other way counts as inactive or inconclusive. Potency means the concentration at half of the fitted maximal effect.

SMILES | SARS PLpro yeast | AmpC inh detg | AmpC no deterg | RE007 growth inh | Tb PYK inh | Sm TGR inh
O=C(NC(=S)Nc1ccc(S(=O)(=O)Nc2nccs2)cc1)c1ccc(F)cc1 | -16% | ? | -33% | -8% | -7% | 28µM*
CCOC(=O)c1c(C)[nH]c(C)c1S(=O)(=O)N(C)CC(=O)Nc1ccc(C)c(F)c1 | nt | -2% | nt | nt | -1% | 10%
COc1cc([N+](=O)[O-])ccc1N1C(=O)C2C3C=CC(C4CC34)C2C1=O (stereo not drawn) | 1% | 0% | -4% | 4% | -26% | 45µM*
COC(=O)C1=C(c2cccc(C#N)c2)C[C@@H]2CC[C@H]1N2C(=O)NCCO | 5% | -4% | -10% | 7% | 3% | -21%
CP(=O)(Nc1ccc(Cl)cc1)c1nc2c(s1)CCCC2 (stereo not drawn) | 2% | 0% | -10% | 8% | -4% | 22µM*
CCOC(=O)c1cc2c(=O)n3ccccc3nc2n(Cc2ccco2)c1=NC(=O)c1ccc(OC)cc1OC | 6% | 1% | -13% | -13% | -11% | 32µM*
Cn1c(Cc2ccccc2)nnc1SCC(=O)N1CCCCC1 | 0% | 0% | -6% | 9% | 3% | -3%
Cc1ccc(C)c(NC(=O)CCCn2c(C)c3cnn(-c4ccccc4)c(=O)c3c2C)c1 | nt | 21% | nt | nt | 3% | ?
Cc1ccc(S(=O)(=O)c2ncccc2[N+](=O)[O-])cc1 | -9% | -6% | -14% | -18% | 4% | 0.35µM*
O=C(CCNS(=O)(=O)c1ccc2c(c1)CCN2C(=O)C1CC1)N1CCN(c2cccc(C(F)(F)F)c2)CC1 | nt | 5% | nt | nt | 0% | 4%
CCC(=O)N(Cc1cc(=O)[nH]c2ccccc12)c1ccccc1 | 1% | -1% | -12% | 8% | -4% | -18%
CCOC(=O)CCC(=O)OC1C(OC2C(C)C(OC3CC(C)(OC)C(O)C(C)O3)C(C)C(=O)OC(CC)C(C)(O)C(O)C(C)C(=O)C(C)CC2(C)O)OC(C)CC1N(C)C (stereo not drawn) | nt | nt | nt | nt | 2% | nt
O=C(CCS(=O)(=O)c1ccccc1)Nc1nc2cc3c(cc2s1)OCO3 | 0% | -5% | -36% | 22% | -1% | 10µM*
CC(=Nc1ccc(C)cc1)c1sc2ccccc2c1O | -25% | 1% | 7.9µM* | -21% | -3% | 5%
O=C(CN1CCCN(S(=O)(=O)c2ccc(F)cc2)CC1)Nc1c(Cl)cccc1Cl | -2% | -11% | 29% | 30% | -2% | -28%
Cc1cccc(C(=O)NN2C(=O)C3C(c4ccccc4)C=CC(c4ccccc4)C3C2=O)c1 (stereo not drawn) | -8% | -11% | -17% | 0% | 3% | -7%
Cc1ccc(NC(=S)NC2CCSc3ccccc32)cc1C (stereo not drawn) | -11% | -4% | 11µM* | -4% | -4% | 5%
Cc1cc(C)cc(NC(=S)NC2CC3CCCC(C2)N3C2CC2)c1 (stereo not drawn) | 1% | 1% | -30% | 10% | 3% | nt
O=C(NN1C(=O)C2C3C=CC(C4CC34)C2C1=O)c1cccc(Cl)c1 (stereo not drawn) | 0% | -10% | -23% | -11% | -6% | 2%
CCn1c(=O)n(-c2ccc3c(c2)OCO3)c2nc(-c3cc(OC)ccc3OC)nc(C(N)=O)c21 | nt | 15% | nt | nt | 2% | 6%
Cc1ccc([N+](=O)[O-])c2c1C(N1CCCC1)C(C)(C)O2 (stereo not drawn) | -1% | ? | 68% | -5% | -20% | 56µM*
COC(=O)C1=C(c2cccc(C#N)c2)C[C@@H]2CC[C@H]1N2C(=O)NCc1ccco1 | 4% | 7% | -9% | -10% | -8% | 35µM*
Cc1cc2nc(Sc3c([N+](=O)[O-])nc(C)n3Cc3ccccc3)[nH]c2cc1C | 9% | -3% | -22% | -5% | -8% | 18µM*
CN(C)CCCN(C(=O)c1ccc2c(c1)OCCO2)c1nc2cc3c(cc2s1)OCO3 | -4% | -8% | 73% | -1% | -3% | -19%
CC(=O)Nc1ccc2c(c1)C(=O)c1ccccc1C2=O | -11% | -11% | -22% | ? | -3% | 4%
SMILES | SARS PLpro yeast | AmpC inh detg | AmpC no deterg | RE007 growth inh | Tb PYK inh | Sm TGR inh
CS(=O)(=O)c1ncc(N(Cc2ccco2)Cc2cccs2)c(C(=O)Nc2ccccc2F)n1 | nt | 4% | nt | nt | 7% | -7%
C=CCSc1nnc(N2C(=O)C(O)=C(C(=O)c3ccco3)C2c2ccccc2F)s1 (stereo not drawn) | -2% | -5% | -47% | 4% | -6% | 11µM*
CCOc1ccc(-c2nnc(SCC(=O)Nc3ccc(C)cc3Cl)o2)cc1 | nt | 27% | nt | nt | 0% | 18µM*
COCCCNC(=O)c1ccc(CS(=O)(=O)Cc2cccc(C)c2)o1 | 1% | -10% | 1% | 8% | -6% | -20%
O=c1[nH]c(Cc2ccccc2)nc2c1oc1ccccc12 | 3% | ? | -21% | -4% | -9% | 17%
OCc1cn(Cc2ccc(O)c3ncccc23)cn1 | 5% | 1% | -3% | nt | nt | ?
COn1c(C)c(C)c2c3nonc3ccc21 | -1% | -1% | -13% | ? | 0% | 20µM*
O=C(C1CCC(Cn2c(=O)c3sccc3n(Cc3ccccc3)c2=O)CC1)N1CCOCC1 (stereo not drawn) | nt | 1% | nt | nt | -3% | 1%
CN1CCN(P(=O)(c2ccccc2)c2nc3ccccc3s2)CC1 (stereo not drawn) | 0% | -14% | -9% | 3% | 1% | -26%
COc1ccc(OC)c(NC(=O)c2oc(=O)c3ccccc3c2-c2ccccc2)c1 | nt | 6% | nt | nt | -9% | ?
CCC(Sc1nc2ccncc2[nH]1)C(=O)Nc1ccc(F)cc1 (stereo not drawn) | nt | -2% | nt | nt | -2% | -10%
Cc1[nH]c(=S)c(C#N)c2c1CCCC2 | 5% | ? | -39% | 69% | 3.5µM* | -17%
CCOP(=O)(OCC)C(NS(=O)(=O)c1ccccc1)C(Cl)(Cl)Cl (stereo not drawn) | -2% | -6% | 41% | 11% | 2% | 14µM*
CC(C)(C)OC(=O)N1CCC(c2c(C(=O)NC3CCN(Cc4ccccc4)CC3)cnn2-c2cccc(F)c2)CC1 | nt | 21% | nt | nt | -2%[15.4 µM] | -1%
COc1cccc(C(c2c(O)nc(SC)n(C)c2=O)c2c(O)nc(SC)n(C)c2=O)c1 | 8% | 2% | -24% | -1% | -7% | 7.1µM*
COc1ccc(N2C(=O)CC(N3CCN(c4nc5ccccc5s4)CC3)C2=O)cc1 (stereo not drawn) | -18% | -8% | 195% | ? | -4% | 20µM*
CNC(=S)N1CCn2cccc2C1c1ccc(F)cc1 (stereo not drawn) | -1% | -2% | 16% | 6% | -7% | 35µM*
CCCN1C(=O)S/C(=C\c2ccc(N3CCOCC3)o2)C1=O | -1% | 10% | 35% | -13% | ? | 8.9µM*
O=C(Cn1ccc2cc(S(=O)(=O)N3CCCCC3)ccc21)NCc1ccccc1F | ? | -3% | 20µM* | 0% | -5% | -5%
O/N=C/c1cc(Br)ccc1OCc1ccccc1F | nt | nt | nt | 40µM* | 0% | nt
